# Out of some 2,500 compounds screened, about 2,200 (88%) were called active. So high a share suggests a set chosen from earlier hits. The list is a sample of the results. Values without a mark were called inactive.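 How the source made its calls: active means primary screen active, with duplicate mean activation above negative control mean plus 3 SD (cut at about 11% in these data); inactive means the rest.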
# Biological target: High affinity choline transporter 1 (Homo sapiens) (UniProt Q9GZV3)
# Experiment: CHT activators, confirmation, cell-based, membrane potential dye, duplicate (AID 504833)
# Conditions: CHT-expressing cells, membrane potential dye fluorescence (FDSS); at 10 µM; active compounds read high; % of choline EC20–EC90 response window; HEK293 expressing CHT LV-AA mutant; choline added at its EC20
# Chain of High affinity choline transporter 1 (Homo sapiens) (Q9GZV3 whole entry, looked up): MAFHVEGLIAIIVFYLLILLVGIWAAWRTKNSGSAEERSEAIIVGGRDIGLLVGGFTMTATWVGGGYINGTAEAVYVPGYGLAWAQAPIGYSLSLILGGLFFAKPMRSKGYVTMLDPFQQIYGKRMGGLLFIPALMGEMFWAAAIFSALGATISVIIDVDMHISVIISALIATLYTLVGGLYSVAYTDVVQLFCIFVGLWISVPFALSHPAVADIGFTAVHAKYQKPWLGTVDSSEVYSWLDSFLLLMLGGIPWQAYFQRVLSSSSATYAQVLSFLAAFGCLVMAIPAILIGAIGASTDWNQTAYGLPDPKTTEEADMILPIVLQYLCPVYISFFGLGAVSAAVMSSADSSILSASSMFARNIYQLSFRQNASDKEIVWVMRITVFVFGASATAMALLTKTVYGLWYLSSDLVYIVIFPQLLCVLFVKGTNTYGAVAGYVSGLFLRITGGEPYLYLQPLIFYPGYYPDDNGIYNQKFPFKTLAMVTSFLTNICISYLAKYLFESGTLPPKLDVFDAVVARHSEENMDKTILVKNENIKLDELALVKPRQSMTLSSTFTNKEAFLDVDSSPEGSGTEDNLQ
row,Structure (SMILES),activation
1,CCOc1ccc(-c2cc(C)[n+](CCN(CC)CC)c(-c3ccc(OCC)cc3)c2)cc1,34.4% (active)
2,CCCCCn1c(=O)c(C(=O)Nc2c(C)n(C)n(-c3ccccc3)c2=O)c(O)c2ccccc21,6.79%
3,CN1CCN(c2cc(N3CCNCC3)ccc2[N+](=O)[O-])CC1,80.3% (active)
4,CCN1CCN(c2ccc([N+](=O)[O-])cc2C#N)CC1,43.4% (active)
5,Cc1nc2ccc(N3CCN(C)CC3)cc2nc1C,20.3% (active)
6,CC[N+](CC)(CC)CCCCCCCCCC[N+](CC)(CC)CC,41% (active)

# — PubChem BioAssay AID504833 (Johns Hopkins Ion Channel Center, 2011)
